From PubChem BioAssay (NCATS)
Results filed as inconclusive are left out. A call without a number means that no potency is given here. Unmarked numbers belong to inactive results. The source made the active and inactive calls. Calls follow the shape of the dose curve; as a rule, active = well fitted inhibition curve with a large enough effect; inconclusive = small, poorly fitted or top-dose-only effect; inactive = flat fitted curve, though single readings scatter.

Test: P-glycoprotein substrates identified in KB-8-5-11 adenocarcinoma cell line, qHTS therapeutic library screen (AID 1346987); also: nearly all actives have a fitted effect of over 65% in size
Details: KB-8-5-11 (P-gp overexpressing) viability, CellTiter-Glo, 72 h; series mostly up to 44.5 µM
Summary of the method: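 Human cervical adenocarcinoma KB-8-5-11 cells, selected in colchicine to over-express P-gp and assayed without it, were exposed for 72 h to titrated compounds. An ATP-based luminescent viability signal gave AC50.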
Potency is read from the fitted curve at half-maximal effect.

Row | SMILES | Potency | outcome | activity change, negative = cytotoxicity
1 | CCC1C(=O)OC23C=C[C@@H]4C(C(=O)O)=CO[C@H](O[C@@H]12)[C@@H]43 (some centres undefined) | inactive |  | 
2 | O=C(O)C(O[C@@H]1O[C@H](CO[C@@H]2O[C@H](CO)[C@@H](O)[C@H](O)[C@H]2O)[C@@H](O)[C@H](O)[C@H]1O)c1ccccc1 (some centres undefined) | inactive |  | 
3 | CC(C)(C(=O)NCC(F)(F)C(F)(F)F)C(=O)NC1C(=O)Nc2ccccc2-c2ccccc21 (centres undefined) | 4.61 µM (active) |  | 
4 | CC1(C)CCC(C)(C)c2cc(C3(c4ccc(C(=O)O)cc4)OCCO3)ccc21 | inactive |  | 
5 | CC[C@H](C)[C@H](NC(=O)[C@H]([C@@H](C)CC)N(C)C(C)=O)C(=O)N[C@H](C(=O)N[C@@H](CC(C)C)C(=O)[C@@]1(C)CO1)[C@@H](C)O | 2.59 µM (active) |  | 
6 | CC1=C(COC2OC(CO)C(O)C(O)C2O)C(C(CO)C(=O)O)CC1 (centres undefined) | inactive |  | 
7 | CC(=O)O[C@@H]1c2c(C)coc2C(=O)[C@@]23O[C@@H]2CC[C@H](C)[C@@]13C | inactive |  | 
8 | CN1CCC(Nc2nc(Nc3ccc(Oc4ccccc4)cc3)c3c(=O)[nH]cc(Br)c3n2)CC1 | 4.61 µM (active) |  | 
9 | NC(=O)[C@H]1CCS[C@@H]2C[C@]3(CCCN3C(=O)Cc3ccc(NC(=O)COc4ccc(Cl)cc4Cl)cc3)C(=O)N12 | 20.6 µM (active) |  | 
10 | Clc1cc2c(NC3CCCC3)nnc(-c3ccncc3)c2cc1Cl | inactive |  | 
11 | CC(=O)O[C@@H]1[C@@H](O)[C@H](C)O[C@@H](O[C@H]2[C@@H]3C=CO[C@@H](O[C@@H]4O[C@H](CO)[C@@H](O)[C@H](O)[C@H]4O)[C@@H]3[C@@]3(CO)O[C@@H]23)[C@@H]1OC(=O)/C=C/c1ccccc1 | inactive |  | 
12 | Cc1c[nH]c2nccc(Oc3c(F)cc(Nc4cc(Cl)nc(N)n4)cc3F)c12 | 1.3 µM (active) |  | 
13 | CNC(=O)c1ccccc1Nc1nc(Nc2ccc3c(c2OC)CCCC(N2CCN(CCO)CC2)C3)ncc1Cl (centres undefined) | 8.2 µM (active) |  | 
14 | COc1cc2c3c(cc4ccccc4c3c1O)NC2=O | inactive |  | 
15 | COc1cc2c(cc1OC)-c1[nH]nc(Nc3cccc(F)c3)c1C2 | 0.092 µM (active) |  | 
16 | C[C@@H]1CC[C@]2(C(=O)O)CC[C@]3(C)C(=CCC4[C@@]5(C)CC[C@H](O)C(C)(C)C5C(O)C[C@]43C)[C@@H]2[C@]1(C)O (some centres undefined) | inactive |  | 
17 | CC1(C)CC[C@]2(C(=O)O[C@@H]3O[C@H](CO)[C@@H](O)[C@H](O)[C@H]3O)CC[C@]3(C)C(=CCC4[C@@]5(C)C[C@@H](O)[C@H](O)[C@](C)(C(=O)O)C5CC[C@]43C)C2C1O (some centres undefined) | inactive |  | 
18 | CC1(C)CCCC2(C)C=C(C(=O)O)C(O)CC12 (centres undefined) | inactive |  | 
19 | COc1cc(O)c([C@@H](CC(=O)N2CC(C)CC(C)C2)c2ccc3c(c2)OCO3)c(OC)c1 (some centres undefined) | inactive |  | 
20 | CC1CC2OC3(OC2C(C)(C)O)C1C1(C)CCC24CC25CCC(O[C@@H]2OC[C@@H](O)[C@H](O)[C@H]2O)C(C)(C)C5CC=C4C1(C)C3O (some centres undefined) | inactive |  | 

Row | SMILES | Potency | outcome | activity change, negative = cytotoxicity
21 | C[C@]1(CO)CCC[C@]2(C)C3=C(CCC12)COC3 (some centres undefined) | inactive |  | 
22 | CN=C(N)NCCCCC/C=C(/C)CC(C)C1OC(=O)C(C)C(O)/C=C/C(C)C(O)CC(O)C(C)C(O)CCC(C)C(O)CC2(O)OC(CC(OC(=O)CC(=O)O)CC(O)CC(O)C(C)C(O)/C(C)=C/CCC1C)CC(O)C2O (centres undefined) |  | inactive [at 9.29 µM] | 
23 | CC1C=CC2CCCCC2C1CCC1CC(O)CC(=O)O1 (centres undefined) | inactive |  | 
24 | CC1(C)[C@@H](O)CC[C@]2(C)[C@H]3CC=C4[C@@H]5C[C@](C)(C(=O)O)CC[C@]5(C)CC[C@@]4(C)[C@]3(C)CC[C@@H]12 | inactive |  | 
25 | C/C=C1\[C@H](OC2OC(COC3OC(CO)C(O)C(O)C3O)C(O)C(O)C2O)OC=C(C(=O)OC)[C@H]1CC(=O)OCCc1ccc(O)cc1 (some centres undefined) | inactive |  | 
26 | CC1CC[C@]2(C(=O)O)CC[C@]3(C(=O)O)C(=CCC4[C@@]5(C)CC[C@H](OC6OC(C)C(O)C(OC7OC(CO)C(O)C(O)C7O)C6O)C(C)(C)C5CC[C@]43C)C2C1C (some centres undefined) | inactive |  | 
27 | OC[C@@]1(O)CO[C@@H](OC[C@H]2O[C@@H](Oc3c[nH]c4ccccc34)[C@H](O)[C@@H](O)[C@@H]2O)[C@@H]1O | inactive |  | 
28 | C/C1=C\CCC2=C[C@@H](OC2=O)c2c(C)coc2C1 | inactive |  | 
29 | COc1cccc2cc3c(c(O[C@@H]4O[C@H](CO[C@@H]5O[C@H](CO)[C@@H](O)[C@H](O)[C@H]5O)[C@@H](O)[C@H](O)[C@H]4O)c12)C(C)OC3=O (some centres undefined) | inactive |  | 
30 | CC(=O)N[C@H]1[C@H](O[C@H]2CC[C@@]3(C)C(CC[C@]4(C)C3CC=C3C5CC(C)(C)CC[C@]5(C(=O)O)[C@H](O)C[C@]34C)C2(C)C)O[C@H](CO[C@@H]2OC[C@H](O)[C@H](O)[C@H]2O[C@@H]2OC[C@@H](O)[C@H](O)[C@H]2O)[C@@H](O)[C@@H]1O (some centres undefined) |  |  | 5.39% [at 9.29 µM]
31 | CCCN1CCC(c2cccc(S(C)(=O)=O)c2)CC1 | inactive |  | 
32 | COc1ccc(-c2cnc3ccc(NCc4ccc(S(N)(=O)=O)cc4)nn23)cc1OC | inactive |  | 
33 | C/C=C/c1cc(OC)c2c(c1)[C@@H](C)[C@@H](c1ccc(O)c(OC)c1)O2 | inactive |  | 
34 | COC(=O)C1(C)CCC2(C(=O)O)CCC3(C)C(=CCC4C5(C)CC(O)C(OC6OCC(O)C(O)C6O)C(C)(CO)C5CCC43C)C2C1 (centres undefined) | inactive |  | 
35 | CCCN1CCN(c2ccc(C(=O)NC3(C(=O)NCC#N)CCCCC3)cc2)CC1 | inactive |  | 
36 | C/C=C/C1=CC2=C(CO1)C(=O)C(C)(O)C(OC(=O)c1c(C)cc(OC)cc1O)C2 (centres undefined) | inactive |  | 
37 | CC(C)NCC(C(=O)N1CCN(c2ncnc3c2C(C)CC3O)CC1)c1ccc(Cl)cc1 (centres undefined) | inactive |  | 
38 | C[C@H]1[C@H](O)O[C@@H]2O[C@@]3(C)CC[C@H]4[C@H](C)CC[C@@H]1[C@@]24OO3 | 11.6 µM (active) |  | 
39 | CN(C)C/C=C/C(=O)Nc1cc2c(Nc3ccc(F)c(Cl)c3)ncnc2cc1OC1CCOC1 (centres undefined) | 14.6 µM (active) |  | 
